HT1080 IDH1KD tx: HT-1080 IDH1 knockdown cell toxicity (counter line); AID 686971; HT-1080 IDH1 knockdown viability, ATP luminescence, 48 h; hit rate 2% among 360,000; Potency, µM (top dose mostly 46.1 µM), inactives show top-dose activity, negative = toxicity, usual class: cytotoxic;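 note: 0% = DMSO wells and -100% = cell-free medium wells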
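In this qHTS, HT-1080 cells depleted of IDH1 are exposed for 48 h at 37 °C to compound titrations. Toxicity is scored from CellTiter-Glo luminescence, with DMSO as full viability and medium alone as none.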
KB-3-1 tox: KB-3-1 parental cell cytotoxicity; KB-3-1 viability, CellTiter-Glo ATP luminescence, 72 h; Potency, µM (doses to about 46.1 µM), most hits filed as cytotoxic; hit rate 1.4% among 400,000; note: % is set by controls: 0 for no effect and ±100 for the full control effect; nearly all actives have a fitted effect of over 60% in size
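Using CellTiter-Glo luminescence, growth of non-resistant KB-3-1 adenocarcinoma cells is assessed 72 h after pin-tool compound addition at 37 °C. Normalized responses across the concentration series yield fitted curves.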
HT1080NT lethal: kills 2HG-producing HT-1080-NT fibrosarcoma cells. HT-1080-NT fibrosarcoma viability, CellTiter-Glo ATP luminescence, 48 h. Potency, µM (series often up to 46.1 µM), for the others: top-dose activity, negative = less viability, hits mostly cytotoxic. hit rate 1.6% among 360,000;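 note: NT is the 2HG producing partner of a matched IDH1 knockdown line; 0% = DMSO-treated cells and -100% = media-only wells without cells; nearly all actives have a fitted effect of over 55% in size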
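Toxicity toward the 2HG-producing NT line was scored as %Activity, normalised to DMSO and no-cell wells, from CellTiter-Glo luminescence after 48 hours' treatment.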
HepG2 viability: counter-screen for TGF-b inhibitors: cytotoxicity in HepG2 cells; HepG2 CAGA-GFP viability, ATP luminescence, 18 h; hit rate 0.76% among 410,000; Potency, µM (highest dose often 46.1 µM), without a hit: at the top dose activity change, negative = cytotoxicity, most hits filed as cytotoxic
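HepG2 CAGA-GFP cells (1000/well, DMEM with 1% FBS) received compound, then TGF-beta at 500 pg/mL final, and were incubated 18 hours at 37 degrees C. Viability was read by CellTiter-Glo luminescence. Media-only wells were set as complete cell-killing and DMSO as no toxicity.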
TGFb inhibitor: TGF-b pathway inhibition; HepG2 CAGA-GFP TGF-b/SMAD3 reporter, GFP fluorescence, 18 h; TGF-beta stimulated, 500 pg/mL final; Potency, µM (doses to about 46.1 µM), inactives show at the highest dose activity, negative = inhibition, actives largely listed as inhibitors; hit rate 1.2% among 410,000; AID 588855; note: % is set by controls: 0 for no effect and ±100 for the full control effect; nearly all actives have a fitted effect of over 65% in size
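Inhibition was scored as loss of TGF-beta-induced (500 pg/mL final, 18 hours, 37 degrees C) GFP in HEPG2 cells carrying a CAGA-GFP reporter, in DMEM with 1% FBS. Well GFP was summed per cell; Activity was normalised to unstimulated and stimulated DMSO wells, then concentration-response fitting.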
KB-V1 cytotox: kills drug-selected multidrug resistant KB-V1 cells; Potency, µM (series often up to 46.1 µM), hits mostly cytotoxic; KB-V1 MDR cells viability, CellTiter-Glo, 72 h; hit rate 3.4% among 400,000; note: % is set by controls: 0 for no effect and ±100 for the full control effect; nearly all actives have a fitted effect of over 60% in size
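Following 72 h at 37 degrees C with compound, KB-V1 cell viability was read by CellTiter-Glo luminescence, medium being phenol-red-free DMEM plus 10% FBS; concentration-response parameters came from normalized, curve-fitted qHTS data.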
* = called active by the depositor. An excerpt weighted towards active compounds, which were near 6.6% of everything screened. Calls come from the whole dose curve; as a rule, active = well fitted curve in the direction sought with a large enough effect; inconclusive = small, poorly fitted or top-dose-only effect, or another doubt; inactive = no such curve, though single readings can be large; an effect the other way counts as inactive or inconclusive. Potency is the fitted concentration of half-maximal effect.

What do the screens show for `O=C(/C=C/c1ccc(Cl)c([N+](=O)[O-])c1)Nc1ccc(N2CCCC2)c(Cl)c1`?
HT1080 IDH1KD tx: 13µM*; KB-3-1 tox: inactive; HT1080NT lethal: inconclusive; HepG2 viability: -22.6%; TGFb inhibitor: 0.0%; KB-V1 cytotox: inactive

Results for C[C@H]1CN([C@@H](C)CO)C(=O)c2cc(C#CC3CCCC3)cnc2O[C@H]1CN(C)C(=O)Cc1ccccn1 ?
HT1080 IDH1KD tx: 0.9%; KB-3-1 tox: inactive; HT1080NT lethal: 14.7%; HepG2 viability: -10.5%; TGFb inhibitor: 3.9%; KB-V1 cytotox: inactive

How did COc1ccccc1OCC(=O)N(Cc1ccco1)Cc1ccccc1F do in these assays?
HepG2 viability: -21.4%; TGFb inhibitor: inconclusive

What do the screens show for `CC(=O)c1c(C)[nH]c(C(=O)OCc2ccccc2F)c1C`?
HT1080 IDH1KD tx: -15.3%; KB-3-1 tox: inactive; HT1080NT lethal: -10.2%; HepG2 viability: -4.8%; TGFb inhibitor: -15.3%; KB-V1 cytotox: 4.61µM*

Results for O=C(OCc1cc(=O)n2c(n1)sc1ccccc12)c1ccc(O)cc1 ?
HT1080 IDH1KD tx: 12.6%; KB-3-1 tox: inactive; HT1080NT lethal: -1.9%; HepG2 viability: 10.6%; TGFb inhibitor: 2.0%; KB-V1 cytotox: inactive

What do the screens show for `CCc1ccc2occ(CC(=O)NCc3ccccc3)c2c1`?
KB-3-1 tox: inactive; HepG2 viability: -13.2%; TGFb inhibitor: -8.8%; KB-V1 cytotox: inactive

How did O=C(CCl)Nc1cn(-c2ccccc2)nc1-c1ccc(F)cc1 do in these assays?
HT1080 IDH1KD tx: 4.61µM*; KB-3-1 tox: inconclusive; HT1080NT lethal: 8.2µM*; HepG2 viability: -90.0%; TGFb inhibitor: inconclusive; KB-V1 cytotox: inconclusive

Results for CC(=O)N1N=C(c2cccc([N+](=O)[O-])c2)OC1(C)CC(=O)Nc1ccccc1 (stereo not given) ?
HT1080 IDH1KD tx: 15.7%; KB-3-1 tox: inactive; HT1080NT lethal: -2.9%; HepG2 viability: -0.8%; TGFb inhibitor: -22.3%; KB-V1 cytotox: 20.6µM*

Results for Cc1ccc(C(=O)Nc2ccc3nc(SCC(=O)N4CCCc5ccccc54)sc3c2)cc1 ?
HepG2 viability: 93.0%; TGFb inhibitor: 0.0%

Results for Cc1ccc(CN2C(=O)SC(Nc3ccc(Cl)cc3)C2=O)cc1 (stereo not given) ?
KB-3-1 tox: inactive; HepG2 viability: -32.4%; TGFb inhibitor: -8.8%; KB-V1 cytotox: inconclusive

What do the screens show for `NC(=O)N/N=C/c1cn(-c2ccccc2)nc1-c1cccs1`?
HT1080 IDH1KD tx: 10.3µM*; KB-3-1 tox: inactive; HT1080NT lethal: 23.1µM*; HepG2 viability: -25.3%; TGFb inhibitor: -0.5%; KB-V1 cytotox: inconclusive

How did O=C(CSc1ccccc1)Nc1nc2ccccc2[nH]1 do in these assays?
HT1080 IDH1KD tx: inconclusive; KB-3-1 tox: 14.6µM*; HT1080NT lethal: 11.6µM*; HepG2 viability: -15.4%; TGFb inhibitor: -6.4%; KB-V1 cytotox: inconclusive

How did COc1cc(C2CC(=O)Nc3ccccc3S2)cc(OC)c1OC (stereo not given) do in these assays?
HT1080 IDH1KD tx: 3.0%; KB-3-1 tox: inactive; HT1080NT lethal: 2.2%; HepG2 viability: -23.6%; TGFb inhibitor: 2.7%; KB-V1 cytotox: 10.3µM*

How did CC(=O)Nc1ccccc1C(=O)C(=O)Nc1ccc(C)c(C)c1 do in these assays?
HT1080 IDH1KD tx: 15.5%; KB-3-1 tox: inactive; HT1080NT lethal: 7.9%; HepG2 viability: 6.2%; TGFb inhibitor: 7.5%; KB-V1 cytotox: inconclusive

What do the screens show for `COc1ccc(Br)cc1CN(C)CC(O)COc1ccc(Br)cc1` (stereo not given)?
HT1080 IDH1KD tx: inconclusive; KB-3-1 tox: inactive; HT1080NT lethal: 20.6µM*; HepG2 viability: 17.8µM*; TGFb inhibitor: inconclusive; KB-V1 cytotox: inactive
